# Assay results published in PubChem BioAssay (EPA / NIEHS).
# Results filed as inconclusive are left out. Activity calls are given as the source filed them. How the source made its calls, unless noted: active means hit-call score of the fitted dose curve at least 0.9, where 1 is the maximum; inactive means score below 0.9.
# Assays:
# [1] = tested on: Brachyury (BRA) Protein Expression, Deisenroth Lab, TBXT (gene 6862); experiment: CCTE_Deisenroth_DEVTOX-GLR_Pluri_BRA: CCTE's DevTox GLR-Pluri Assay Evaluation of Brachyury (BRA) Protein Expression, Deisenroth Lab (AID 2284429; active means hit-call score of the fitted dose curve at least 0.9, where 1 is the maximum)
# Summary of the method: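 RUES2-GLR reporter line; 48 h mesoderm differentiation; two exposures, 24 h apart; 1 nM - 200 uM, 10 points; nuclear stain, high-content imaging, 5 fields/well; endpoint = %BRA+ cells of total count minus 0.2% DMSO; n=4.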
# [2] = CCTE_Deisenroth_DEVTOX-GLR_Pluri_CellCount: Viability Assessment in CCTE's DevTox GLR-Pluri Assay Evaluation of Total Cell Counts, Deisenroth Lab (AID 2284430)
# Description: CCTE_Deisenroth_DEVTOX-GLR_Pluri assay is a cell-based, multiplex-readout assay that uses RUES2-GLR, a human pluripotent cell line, with measurements taken at 48 hours after chemical dosing in a 384-well microplateCCTE_Deisenroth_DEVTOX-GLR_Pluri_CellCount is 1 of 4 assay components calculated from the CCTE_Deisenroth_DEVTOX-GLR_Pluri assay and it measures cell count. Using fluorescent nuclei staining, gain-of-signal activity can be used to understand changes in cell viability with fluorescent microscopy. It is designed to make measurements of nuclei counts as a surrogate for cell number, as detected with optical fluorescence microscopy by Perkin Elmer Harmony nuclei detection algorithm. To generalize the intended target to other relatable targets, this assay component is annotated to the cell cycle intended target family, where the subfamily is cytotoxicity.Data from the assay component CCTE_Deisenroth_DEVTOX-GLR_Pluri_CellCount was analyzed as 1 assay endpoint. The endpoint the percent change in the cell count relative to the 0.2% DMSO control in the CCTE_Deisenroth_DEVTOX-GLR_Pluri assay. Furthermore, this assay endpoint can be referred to as a primary readout, because this assay has produced multiple assay endpoints where this one serves as a measure of cytotoxicity.
# All assay protocols are aligned to the DevTox GLR-Endo assay workflow. […]
compound,measurement,setting,value
COC(=O)c1ccccc1C(=O)OC,outcome,[1],inactive
same,outcome,[2],inactive
